Where a name gives a salt, the structure may show the parent alone. Hit rate of the full screen: of about 5,500 compounds, about 2,000 (36%) were called active. Another 18% or so got no clear call; they are omitted. Rule as the data show it: active = normalized growth mostly below about 0.91 (no sharp cut-off); inconclusive = no clear call, values can overlap the other calls; inactive = mostly above about 0.92. Some of the results follow. Where a SMILES comes first, the peptide text is derived from it. The star is where a group is joined. Tfa = O=C(C(F)(F)F)*
Assay: chemical genetic growth profiling, strain panel (AID 1159580);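 also: tested at 20 µM; growth read once vehicle control cultures reached saturation at 30 °C; 1 = growth at the plate median or of vehicle wells; lower values mean less growth of the strain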
Details: S. cerevisiae deletion strains, growth OD
[1] = locus YAL021C, strain ccr4, active compounds read low
[2] = locus YAL026C, strain drs2, active compounds read low
[3] = locus YAL030W, strain snc1, active compounds read low
[4] = locus YBL061C, strain skt5, active compounds read low
[5] = locus YBR009C, strain hhf1, active compounds read low
[6] = locus YBR023C, strain chs3, active compounds read low
[7] = locus YBR171W, strain sec66, active compounds read low
[8] = locus YBR231C, strain swc5, active compounds read low
[9] = locus YBR279W, strain paf1, active compounds read low
[10] = locus YCL011C, strain gbp2, active compounds read low
[11] = locus YCL016C, strain dcc1, active compounds read low
[12] = locus YCL069W, strain vba3, active compounds read low
[13] = locus YCR088W, strain abp1, active compounds read low
[14] = locus YDL005C, strain med2, active compounds read low
[15] = locus YDL040C, strain nat1, active compounds read low
[16] = locus YDR001C, strain nth1, active compounds read low
[17] = locus YDR069C, strain doa4, active compounds read low
[18] = locus YDR137W, strain rgp1, active compounds read low
[19] = locus YDR159W, strain sac3, active compounds read low
[20] = locus YDR297W, strain sur2, active compounds read low
[21] = locus YDR334W, strain swr1, active compounds read low
[22] = locus YDR335W, strain msn5, active compounds read low
[23] = locus YDR392W, strain spt3, active compounds read low
[24] = locus YEL003W, strain gim4, active compounds read low
[25] = locus YEL037C, strain rad23, active compounds read low
[26] = locus YEL061C, strain CIN8 (second series), active compounds read low
[27] = locus YER015W, strain faa2, active compounds read low
[28] = locus YER016W, strain bim1, active compounds read low
[29] = locus YER111C, strain swi4, active compounds read low
[30] = locus YER155C, strain BEM2 (second series), active compounds read low
[31] = locus YFR010W, strain ubp6, active compounds read low
[32] = locus YGL167C, strain pmr1, active compounds read low
[33] = locus YGL173C, strain kem1, active compounds read low
[34] = locus YGL227W, strain vid30, active compounds read low
[35] = locus YGL240W, strain doc1, active compounds read low
[36] = locus YGL253W, strain hxk2, active compounds read low
[37] = locus YHR013C, strain ard1, active compounds read low
[38] = locus YHR027C, strain rpn1, active compounds read low
[39] = locus YHR142W, strain chs7, active compounds read low
[40] = locus YJL092W, strain hpr5, active compounds read low
[41] = locus YJL095W, strain BCK1 (second series), active compounds read low
[42] = locus YJL115W, strain asf1, active compounds read low
[43] = locus YJL129C, strain trk1, active compounds read low
[44] = locus YJL154C, strain vps35, active compounds read low
[45] = locus YJL164C, strain tpk1, active compounds read low
[46] = locus YJL166W, strain qcr8, active compounds read low
[47] = locus YKL160W, strain elf1, active compounds read low
[48] = locus YKR026C, strain gcn3, active compounds read low
[49] = locus YKR091W, strain srl3, active compounds read low
[50] = locus YLL001W, strain dnm1, active compounds read low
[51] = locus YLL026W, active compounds read low
[52] = locus YLL041C, strain sdh2, active compounds read low
[53] = locus YLR027C, strain aat2, active compounds read low
[54] = locus YLR221C, strain rsa3, active compounds read low
[55] = locus YLR258W, strain gsy2, active compounds read low
[56] = locus YLR262C, strain YPT6 (second series), active compounds read low
[57] = locus YLR320W, strain mms22, active compounds read low
[58] = locus YLR342W, strain FKS1, active compounds read low
[59] = locus YLR357W, strain rsc2, active compounds read low
[60] = locus YLR370C, strain arc18, active compounds read low
[61] = locus YLR384C, strain iki3, active compounds read low
[62] = locus YML120C, strain ndi1, active compounds read low
[63] = locus YMR058W, strain fet3, active compounds read low
[64] = locus YMR125W, strain sto1, active compounds read low
[65] = locus YMR129W, active compounds read low
[66] = locus YMR205C, strain PFK2, active compounds read low
[67] = locus YMR231W, strain pep5, active compounds read low
[68] = locus YNL071W, strain lat1, active compounds read low
[69] = locus YNL209W, strain ssb2, active compounds read low
[70] = locus YNL248C, strain rpa49, active compounds read low
[71] = locus YNL322C, strain KRE1 (second series), active compounds read low
[72] = locus YNR049C, strain mso1, active compounds read low
[73] = locus YOR001W, strain rrp6, active compounds read low
[74] = locus YOR070C, strain gyp1, active compounds read low
[75] = locus YOR080W, strain dia2, active compounds read low
[76] = locus YOR083W, strain WHI5, active compounds read low
[77] = locus YOR106W, strain vam3, active compounds read low
[78] = locus YOR265W, strain rbl2, active compounds read low
[79] = locus YOR270C, strain vph1, active compounds read low
[80] = locus YOR290C, strain snf2, active compounds read low
[81] = locus YPL051W, strain arl3, active compounds read low
[82] = locus YPL078C, strain atp4, active compounds read low
[83] = locus YPL106C, strain sse1, active compounds read low
[84] = locus YPL240C, strain hsp82, active compounds read low

Measured: normalized growth

O=C1C=C2C=C[C@@H]3C[C@@]2(O1)[C@H]1CCCCN31
inactive: [1] 1.02 | [2] 1.01 | [3] 0.993 | [4] 1.01 | [5] 0.938 | [6] 1.01 | [7] 0.99 | [8] 0.977 | [9] 1.01 | [10] 1.01 | [11] 1.04 | [12] 0.974 | [13] 0.985 | [14] 0.998 | [15] 0.997 | [16] 0.992 | [17] 0.996 | [18] 0.965 | [19] 0.93 | locus YDR195W, strain ref2 0.973 | [20] 0.994 | [21] 0.956 | [22] 1.01 | [23] 0.973 | [24] 0.95 | [25] 0.982 | [26] 0.976 | [27] 1.01 | [28] 1.03 | [29] 1 | [30] 0.986 | [31] 0.96 | [32] 0.978 | [33] 0.977 | [34] 0.985 | [35] 0.989 | [36] 1.01 | [37] 1.01 | [38] 0.979 | locus YHR030C, strain SLT2, active compounds read low 1.06 | locus YHR079C, strain IRE1, active compounds read low 1.05 | [39] 1.01 | [40] 0.993 | [41] 1 | locus YJL095W, strain BCK1, active compounds read low 1 | [42] 0.993 | [43] 1.01 | [44] 0.986 | [45] 0.969 | [46] 0.961 | locus YJL187C, strain SWE1, active compounds read low 0.984 | locus YJR066W, strain TOR1, active compounds read low 1 | [47] 1.05 | [48] 0.976 | [49] 0.992 | [50] 0.974 | [51] 0.996 | [52] 1 | [53] 1 | locus YLR113W, strain HOG1, active compounds read low 1.03 | [54] 0.966 | [55] 1.01 | [56] 0.927 | [57] 0.926 | [58] 1 | [59] 0.986 | [60] 1.01 | [61] 0.991 | [62] 0.956 | [63] 0.981 | [64] 1 | [65] 0.986 | [66] 0.997 | [67] 0.994 | [68] 0.98 | locus YNL183C, strain NPR1, active compounds read low 0.973 | [69] 1 | [70] 1.04 | [71] 1 | [72] 1.01 | [73] 0.94 | [74] 0.991 | [75] 0.994 | [76] 0.982 | [77] 1.01 | locus YOR231W, strain MKK1, active compounds read low 1.02 | [78] 0.989 | [79] 1 | [80] 1.05 | [81] 1.05 | [82] 1.04 | [83] 1.02 | [84] 0.994 | locus YPL256C, strain CLN2, active compounds read low 1.03

CC(C)C(NC(=O)C(Cc1ccc(O)cc1)NC(=O)C(NC(=O)C(F)(F)F)C(C)C)C(=O)O (stereo not drawn) (Tfa-Val-Tyr-Val-OH; configuration not given here)
inactive: [1] 0.997 | [2] 1 | [3] 0.985 | [4] 0.984 | [5] 1.02 | [6] 0.983 | [7] 0.976 | [8] 1 | [9] 0.996 | [10] 1 | [11] 0.98 | [12] 1 | [13] 0.988 | [14] 0.998 | [15] 0.976 | [16] 0.997 | [17] 0.984 | [18] 0.968 | [19] 0.979 | locus YDR195W, strain ref2 0.995 | [20] 0.985 | [21] 1.01 | [22] 0.994 | [23] 0.935 | [24] 0.996 | [25] 0.99 | [26] 1.01 | [27] 0.999 | [28] 0.976 | [29] 0.972 | [30] 0.983 | [31] 0.997 | [32] 0.985 | [33] 0.991 | [34] 0.988 | [35] 0.998 | [36] 0.982 | [37] 0.94 | [38] 0.988 | [39] 0.995 | [40] 0.995 | [41] 0.975 | [42] 0.986 | [43] 0.995 | [44] 0.98 | [45] 0.989 | [46] 1.02 | [47] 1 | [48] 0.989 | [49] 0.983 | [50] 1 | [51] 1 | [52] 1 | [53] 0.991 | [54] 1 | [55] 0.995 | [56] 0.969 | [57] 0.993 | [58] 0.996 | [59] 0.951 | [60] 0.992 | [61] 1 | [62] 0.98 | [63] 0.982 | [64] 0.978 | [65] 0.998 | [66] 0.998 | [67] 0.997 | [68] 0.987 | [69] 1 | [70] 0.963 | [71] 0.971 | [72] 1 | [73] 1 | [74] 0.995 | [75] 0.984 | [76] 0.94 | [77] 1 | [78] 0.998 | [79] 0.963 | [80] 0.985 | [81] 0.986 | [82] 0.987 | [83] 0.954 | [84] 0.981

Source: PubChem BioAssay AID1159580 (chemical genetic matrix, 2015)
